Paper PMC5540273 (PLoS ONE, 2017)

System: MAP3K1
Conditions: concentration: 1 μM, replicates: in singlicate; n = 1
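Further: KINOMEscan kinase panel screen.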

SMILES | %Inh [%]
Cn1cncc1C(=O)NC1CCN(c2ccnc(Nc3ccc(F)cc3)n2)C1 (stereo not shown) [GSK1379717] | 2
CC(C)c1cc(-c2ccc3c(N)n[nH]c3c2)nc(N)n1 [GSK2250882] | 0
COc1cccc(CNC(=O)NC2CCN(c3ccnc(Nc4ccc(F)cc4)n3)C2)c1 (stereo not shown) [GSK1379723] | 7
Cc1ccc(-c2nc(Nc3ccncc3)c3ccccc3n2)s1 [GSK189015] | 40
Nc1nccc(-c2c(-c3ccc(F)cc3)ncn2C2CCN(Cc3ccccc3)CC2)n1 [SB-219980] | 0
COc1cccc(C2=C(Nc3cc(Cl)c(O)c(Cl)c3)C(=O)NC2=O)c1 [SB-390767] | 12
Cc1ccc(NC(=O)Nc2ccc(Cl)c(C(F)(F)F)c2)cc1-c1ccc(C(=O)Nc2ccncc2)cc1 [GSK1398470] | 3
COc1ccc(Nc2nccc(N3CCC(NC(=O)c4cc5ccccc5s4)C3)n2)cc1 (stereo not shown) [GSK1379738] | 5
Cc1ccc(NC(=O)c2ccc(Cl)cc2)cc1-c1ccc(C(=O)Nc2ccncc2)cc1 [GSK1398467] | 12
FC(F)(F)c1ccccc1-c1cc(-c2c[nH]nc2-c2ccccn2)ccn1 [GW679396] | 11
CNc1cc(-c2ccc3c(N)n[nH]c3c2)nc(N)n1 [GSK2224810] | 0
Cc1nccc(-c2c(-c3ccc(F)cc3)ncn2CCCN2CCOCC2)n1.Cl [SB-282975] | 20
CS(=O)(=O)CCNCc1nc(-c2ccc3ncnc(Nc4ccc(OCc5ccccc5)c(Cl)c4)c3c2)cs1.Cl [GW582764] | 6
